Assay results reported in PubChem BioAssay (EPA / NIEHS).
The source made the active and inactive calls. Rule for the calls: active = hit-call score of the fitted dose curve at least 0.9, where 1 is the maximum; inactive = score below 0.9.

Each molecule was assayed against Transcription factor Sp1 (Homo sapiens) (UniProt P08047) (assay: ATG_Sp1_CIS: Attagene CIS-FACTORIAL HepG2 Assay for human Specificity Protein 1 (Sp1) (AID 2282961)). Settings: HepG2 Sp1 cis-reporter transcription, actives raise or lower the signal.
Transcription factor Sp1 (Homo sapiens), sequence (P08047 whole entry, looked up): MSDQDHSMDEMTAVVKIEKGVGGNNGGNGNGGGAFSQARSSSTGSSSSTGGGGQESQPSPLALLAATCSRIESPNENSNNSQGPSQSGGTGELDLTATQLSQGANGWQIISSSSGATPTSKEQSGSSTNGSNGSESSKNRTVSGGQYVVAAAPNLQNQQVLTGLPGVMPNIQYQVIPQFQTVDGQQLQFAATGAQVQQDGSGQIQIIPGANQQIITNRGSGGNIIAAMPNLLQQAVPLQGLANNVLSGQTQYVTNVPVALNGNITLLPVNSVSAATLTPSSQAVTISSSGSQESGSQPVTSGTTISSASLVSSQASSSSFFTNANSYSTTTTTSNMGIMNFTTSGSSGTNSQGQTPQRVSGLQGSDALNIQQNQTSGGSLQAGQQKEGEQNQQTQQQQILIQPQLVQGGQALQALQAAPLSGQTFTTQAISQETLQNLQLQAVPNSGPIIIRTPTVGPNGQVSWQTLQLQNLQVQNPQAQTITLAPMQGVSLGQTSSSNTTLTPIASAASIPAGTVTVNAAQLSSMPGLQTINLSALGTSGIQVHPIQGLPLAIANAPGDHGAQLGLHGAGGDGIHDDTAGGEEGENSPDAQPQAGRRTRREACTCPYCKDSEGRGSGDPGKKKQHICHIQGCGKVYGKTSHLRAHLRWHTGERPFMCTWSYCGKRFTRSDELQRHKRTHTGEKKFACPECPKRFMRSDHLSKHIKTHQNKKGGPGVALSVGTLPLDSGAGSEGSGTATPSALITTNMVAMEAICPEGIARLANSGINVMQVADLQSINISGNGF
Description: ATG_CIS is a cell-based, multiplexed-readout assay that uses HepG2, a human liver cell line, with measurements taken at 24 hours after chemical dosing in a 24-well plate.ATG_Sp1_CIS is one of 52 assay component(s) measured or calculated from the ATG_CIS assay. It is designed to make measurements of mRNA induction, a form of inducible reporter, as detected with fluorescence intensity signals by Reverse transcription polymerase chain reaction (RT-PCR) and Capillary electrophoresis technology.Data from the assay component ATG_Sp1_CIS was analyzed into 1 assay endpoint. This assay endpoint, ATG_Sp1_CIS, was analyzed with bidirectional fitting relative to DMSO as the negative control and baseline of activity. Using a type of inducible reporter, measures of mRNA for gain or loss-of-signal activity can be used to understand the reporter gene at the transcription factor-level as they relate to the gene SP1. Furthermore, this assay endpoint can be referred to as a primary readout, because this assay has produced multiple assay endpoints where this one serves a reporter gene function. To generalize the intended target to other relatable targets, this assay endpoint is annotated to the dna binding intended target family, where the subfamily is zinc finger.
Human liver HepG2 cells are transiently transfected with multiple reporter transcription units (MRTUs) in 6-well plates using FuGene 6 reagent (Roche; 3 ml FuGene/1 mg DNA). The MRTU constructs are regulated by a cis-regulating element (promoter). […] A major difference between the CIS and TRANS system is that in CIS activities of endogenous TFs are measured, whereas the TRANS assay evaluates changes in activities of exogenous, chimeric NR-Gal4 proteins. […] At the end of 24 hour incubation, total RNA was isolated using TriZol reagent (Invitrogen). The isolated RNA is then reverse-transcribed using oligo(dT) primer and Mo-MLV reverse transcriptase (Invitrogen) with DNAse I (Ambion) treatment for 30 min. The one-tenth of the produced cDNA was amplified by PCR using Taq DNA polymerase (Invitrogen) and two reporter sequence-specific primers. The PCR products were fluorescently labeled by primer extension with 6-arboxyfluorescein (6-FAM) 5'-labeled reporter sequence-specific primer (2 min at 95 C, 20 s at 68 C and 10 min at 72 C) and these products were digested with 5U of HpaI (New England Biolabs) for 2h at 37 C. The fragments were purified using Qiaquick PCR columns (Qiagen), analyzed on an ABI 3130xL genetic analyzer (Applied Biosystems) with peak positions identified by using a set of X-rhodamine (ROX)-labeled MapMarker1000 molecular weight standards (BioVentures). The raw capillary electrophoresis data was processed using Attagraph software (Attagene).
`C=C(C)C(=O)OCC(CC)(COC(=O)C(=C)C)COC(=O)C(=C)C` was tested, and the outcome was “inactive”.
In the case of `c1ccc2[nH]cnc2c1`, the outcome is reported as “inactive”.
For `CC(=O)NCCO`, the outcome was “inactive”.
In the case of `CC1=C(Br)C(=O)C(Br)=C/C1=C(/c1ccccc1S(=O)(=O)O)c1cc(Br)c(O)c(Br)c1C`, the outcome is reported as “inactive”.
With `Cc1ccc(S(=O)(=O)Oc2ccc(N=Nc3ccc(-c4ccc(N=Nc5c(O)ccc6cc(S(=O)(=O)O)cc(S(=O)(=O)O)c56)c(C)c4)cc3C)cc2)cc1` the outcome was “inactive”.
With `OC[C@H]1O[C@@H](Oc2ccc(O)cc2)[C@H](O)[C@@H](O)[C@@H]1O` the outcome was “inactive”.
For `N[C@@H](Cc1cc(I)c(Oc2cc(I)c(O)c(I)c2)c(I)c1)C(=O)O`, the outcome was “inactive”.
In the case of `CC(=O)c1ccccn1`, the outcome is reported as “inactive”.
For `O=C(CS)OCCOC(=O)CS`, the outcome was “inactive”.
`O=C1OC[C@H](Cc2cccc(O)c2)[C@H]1Cc1cccc(O)c1` was tested, and the outcome was “inactive”.
In the case of `C=Cc1ccc(C)cc1`, the outcome is reported as “inactive”.
For `CCC(=O)OCCOc1ccccc1`, the outcome was “inactive”.
For `C=C(C)[C@H]1CC=C(C)C(=O)C1`, the outcome was “inactive”.
`CC(C)Nc1nc(N)nc(Cl)n1` was tested, and the outcome was “inactive”.
With `BrCc1cccc(Oc2ccccc2)c1` the outcome was “inactive”.
With `Nc1ccn([C@H]2CS[C@@H](CO)O2)c(=O)n1` the outcome was “inactive”.
`COc1ccc(N=Nc2cc(C)c(N=Nc3ccc(S(=O)(=O)O)cc3)cc2OC)cc1` was tested, and the AC50 was 175 µM (active).
For `CC(=O)Nc1ccc(C(=O)CCl)cc1`, the AC50 was 8.32 µM (active).
With `CS(=O)(=O)c1ccc(C2=C(c3ccccc3)C(=O)OC2)cc1` the outcome was “inactive”.
In the case of `CC/C=C\CCOC(=O)CC`, the outcome is reported as “inactive”.
With `CCCCCCCCCCCCCCN(CCO)CCO` the AC50 was 11.1 µM (active).
For `CCC(Cl)C(Cl)C(Cl)CC(Cl)C(Cl)C(C)Cl` (stereo not given), the outcome was “inactive”.
With `CC(C)CCCCCCCCCCCCCCC(=O)O` the outcome was “inactive”.
In the case of `CCCCCCOC(=O)C(C)C`, the outcome is reported as “inactive”.
`COC(=O)c1ccc(OC)cc1` was tested, and the outcome was “inactive”.
In the case of `Nc1c(S(=O)(=O)O)cc(Br)c2c1C(=O)c1ccccc1C2=O`, the outcome is reported as “inactive”.
For `CC1CCC(C(C)C)C(O)C1` (stereo not given), the outcome was “inactive”.
With `CCNCCO` the outcome was “inactive”.
With `CC/C=C\CC/C=C/CO` the outcome was “inactive”.
With `CCCC(C)C(O)CC` (stereo not given) the outcome was “inactive”.
In the case of `C=Cc1ccncc1`, the AC50 is reported as 27.1 µM (active).
With `Cc1c(Cl)cccc1[N+](=O)[O-]` the outcome was “inactive”.
With `O=C(Nc1ccc2c(O)c(N=Nc3ccc(N=Nc4ccc(S(=O)(=O)O)cc4)cc3)c(S(=O)(=O)O)cc2c1)c1ccccc1` the outcome was “inactive”.
In the case of `O=C(O)c1cc(C(=O)O)cc([N+](=O)[O-])c1`, the outcome is reported as “inactive”.
`IC(I)I` was tested, and the outcome was “inactive”.
In the case of `O=C(c1ccccc1)C(O)c1ccccc1` (stereo not given), the outcome is reported as “inactive”.
With `O=C1NC2NC(=O)NC2N1` (stereo not given) the outcome was “inactive”.
In the case of `CCCCCCCC(=O)OCC(O)CO` (stereo not given), the outcome is reported as “inactive”.
`ON=C1CCCCC1` was tested, and the outcome was “inactive”.
`Nc1ccc(NCCO)c([N+](=O)[O-])c1` was tested, and the outcome was “inactive”.
